Assay results reported in PMC11006913.
Changes are numbered by the printed parent chain.

Experiments:
Assay in all cases: PBM; 200 nM protein, PBS
Details in all cases: dsDNA, one strand shown
SIX6 [1] = target: T1, SIX6 (Homo sapiens, UniProt O95475 114-200, L167I)
T1 sequence: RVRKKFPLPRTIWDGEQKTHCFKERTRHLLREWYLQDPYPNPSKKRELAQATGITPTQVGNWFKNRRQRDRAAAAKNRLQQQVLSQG

SIX6 [2] = target: T2, SIX6 (Homo sapiens, UniProt O95475 114-200, L143V)
T2 sequence: T1 sequence with L30V, I54L

SIX6 [3] = target: T3, SIX6 (Homo sapiens, UniProt O95475 114-200, H141N)
T3 sequence: T1 sequence with H28N, I54L

SIX6 [4] = target: T4, SIX6 (Homo sapiens, UniProt O95475 114-200, T165P)
T4 sequence: T1 sequence with T52P, I54L

SIX6 [5] = target: T5, SIX6 (Homo sapiens, UniProt O95475 114-200, L167M)
T5 sequence: T1 sequence with I54M

SIX6 [6] = target: T6, SIX6 (Homo sapiens, UniProt O95475 114-200, L143M)
T6 sequence: T1 sequence with L30M, I54L

SIX6 [7] = target: T7, SIX6 (Homo sapiens, UniProt O95475 114-200, L143I)
T7 sequence: T1 sequence with L30I, I54L

SIX6 [8] = target: T8, SIX6 (Homo sapiens, UniProt O95475 114-200, T165G)
T8 sequence: T1 sequence with T52G, I54L

SIX6 [9] = target: T9, SIX6 (Homo sapiens, UniProt O95475 114-200, T139Q)
T9 sequence: T1 sequence with T26Q, I54L

SIX6 [10] = target: T10, SIX6 (Homo sapiens, UniProt O95475 114-200, T165A)
T10 sequence: T1 sequence with T52A, I54L

SIX6 [11] = target: T11, SIX6 (Homo sapiens, UniProt O95475 114-200, L167V)
T11 sequence: T1 sequence with I54V

SIX6 [12] = target: T12, SIX6 (Homo sapiens, UniProt O95475 114-200)
T12 sequence: T1 sequence with I54L

SIX6 [13] = target: T13, SIX6 (Homo sapiens, UniProt O95475 114-200, T165I)
T13 sequence: T1 sequence with T52I, I54L

CRX = CRX (Homo sapiens, UniProt O43186 26-111, R41L)
HOXD13 [14] = target: HOXD13 (Homo sapiens, UniProt P35453 263-343, T313R)
HOXD13 [15] = target: HOXD13 (Homo sapiens, UniProt P35453 263-343)
HOXD13 [16] = target: HOXD13 (Homo sapiens, UniProt P35453 263-343, T313A)
NKX3-2 [17] = target: NKX3-2 (Homo sapiens, UniProt P78367 192-278, P234S)
NKX3-2 [18] = target: NKX3-2 (Homo sapiens, UniProt P78367 192-278)
Chain of NKX3-2 (Homo sapiens, UniProt P78367 192-278) (P78367 192-278): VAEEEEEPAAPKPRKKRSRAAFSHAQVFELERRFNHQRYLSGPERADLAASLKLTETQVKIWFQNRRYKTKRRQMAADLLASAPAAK

Chain of CRX (O43186 26-111 R41L): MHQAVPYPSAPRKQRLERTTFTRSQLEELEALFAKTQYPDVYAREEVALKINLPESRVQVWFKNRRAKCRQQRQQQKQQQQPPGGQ
Chain of HOXD13 (Homo sapiens, UniProt P35453 263-343, T313R) (P35453 263-343 T313R): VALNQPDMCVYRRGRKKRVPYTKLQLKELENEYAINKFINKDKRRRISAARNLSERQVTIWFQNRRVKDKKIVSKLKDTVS
Chain of NKX3-2 (Homo sapiens, UniProt P78367 192-278, P234S) (P78367 192-278 P234S): as the sequence (P78367 192-278) above, with P43S counted along it
Chain of HOXD13 (Homo sapiens, UniProt P35453 263-343) (P35453 263-343): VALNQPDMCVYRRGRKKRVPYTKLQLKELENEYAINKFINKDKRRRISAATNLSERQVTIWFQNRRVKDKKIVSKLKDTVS
Chain of HOXD13 (Homo sapiens, UniProt P35453 263-343, T313A) (P35453 263-343 T313A): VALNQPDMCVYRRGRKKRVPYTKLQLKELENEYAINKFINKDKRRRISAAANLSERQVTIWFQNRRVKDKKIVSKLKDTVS

CGCGTAGC
binding signal (SIX6 [1]): 9.05 upbm affinity estimate (log intensity, higher = more binding, comparable within an allelic series)
binding signal (SIX6 [2]): 8.9 upbm affinity estimate (log intensity, higher = more binding, comparable within an allelic series)
binding signal (SIX6 [3]): 9.02 upbm affinity estimate (log intensity, higher = more binding, comparable within an allelic series)
binding signal (SIX6 [4]): 9.03 upbm affinity estimate (log intensity, higher = more binding, comparable within an allelic series)
binding signal (SIX6 [5]): 8.94 upbm affinity estimate (log intensity, higher = more binding, comparable within an allelic series)
binding signal (SIX6 [6]): 8.94 upbm affinity estimate (log intensity, higher = more binding, comparable within an allelic series)
binding signal (SIX6 [7]): 8.99 upbm affinity estimate (log intensity, higher = more binding, comparable within an allelic series)
binding signal (SIX6 [8]): 9.13 upbm affinity estimate (log intensity, higher = more binding, comparable within an allelic series)
binding signal (SIX6 [9]): 9.19 upbm affinity estimate (log intensity, higher = more binding, comparable within an allelic series)
binding signal (SIX6 [10]): 9.02 upbm affinity estimate (log intensity, higher = more binding, comparable within an allelic series)
binding signal (SIX6 [11]): 8.99 upbm affinity estimate (log intensity, higher = more binding, comparable within an allelic series)
binding signal (SIX6 [12]): 9 upbm affinity estimate (log intensity, higher = more binding, comparable within an allelic series)
binding signal (SIX6 [13]): 8.98 upbm affinity estimate (log intensity, higher = more binding, comparable within an allelic series)

ACCGTCCG
binding signal (CRX): 8.35 upbm affinity estimate (log intensity, higher = more binding, comparable within an allelic series)

CAGGCGCC
binding signal (SIX6 [1]): 8.87 upbm affinity estimate (log intensity, higher = more binding, comparable within an allelic series)
binding signal (SIX6 [2]): 8.82 upbm affinity estimate (log intensity, higher = more binding, comparable within an allelic series)
binding signal (SIX6 [3]): 8.85 upbm affinity estimate (log intensity, higher = more binding, comparable within an allelic series)
binding signal (SIX6 [4]): 8.98 upbm affinity estimate (log intensity, higher = more binding, comparable within an allelic series)
binding signal (SIX6 [5]): 8.93 upbm affinity estimate (log intensity, higher = more binding, comparable within an allelic series)
binding signal (SIX6 [6]): 8.82 upbm affinity estimate (log intensity, higher = more binding, comparable within an allelic series)
binding signal (SIX6 [7]): 8.87 upbm affinity estimate (log intensity, higher = more binding, comparable within an allelic series)
binding signal (SIX6 [8]): 8.8 upbm affinity estimate (log intensity, higher = more binding, comparable within an allelic series)
binding signal (SIX6 [9]): 8.84 upbm affinity estimate (log intensity, higher = more binding, comparable within an allelic series)
binding signal (SIX6 [10]): 8.89 upbm affinity estimate (log intensity, higher = more binding, comparable within an allelic series)
binding signal (SIX6 [11]): 8.89 upbm affinity estimate (log intensity, higher = more binding, comparable within an allelic series)
binding signal (SIX6 [12]): 8.81 upbm affinity estimate (log intensity, higher = more binding, comparable within an allelic series)
binding signal (SIX6 [13]): 8.87 upbm affinity estimate (log intensity, higher = more binding, comparable within an allelic series)

CGCACGCC
binding signal (SIX6 [1]): 8.9 upbm affinity estimate (log intensity, higher = more binding, comparable within an allelic series)
binding signal (SIX6 [2]): 8.88 upbm affinity estimate (log intensity, higher = more binding, comparable within an allelic series)
binding signal (SIX6 [3]): 8.95 upbm affinity estimate (log intensity, higher = more binding, comparable within an allelic series)
binding signal (SIX6 [4]): 8.83 upbm affinity estimate (log intensity, higher = more binding, comparable within an allelic series)
binding signal (SIX6 [5]): 9.01 upbm affinity estimate (log intensity, higher = more binding, comparable within an allelic series)
binding signal (SIX6 [6]): 8.91 upbm affinity estimate (log intensity, higher = more binding, comparable within an allelic series)
binding signal (SIX6 [7]): 8.97 upbm affinity estimate (log intensity, higher = more binding, comparable within an allelic series)
binding signal (SIX6 [8]): 8.9 upbm affinity estimate (log intensity, higher = more binding, comparable within an allelic series)
binding signal (SIX6 [9]): 8.93 upbm affinity estimate (log intensity, higher = more binding, comparable within an allelic series)
binding signal (SIX6 [10]): 8.87 upbm affinity estimate (log intensity, higher = more binding, comparable within an allelic series)
binding signal (SIX6 [11]): 8.9 upbm affinity estimate (log intensity, higher = more binding, comparable within an allelic series)
binding signal (SIX6 [12]): 8.9 upbm affinity estimate (log intensity, higher = more binding, comparable within an allelic series)
binding signal (SIX6 [13]): 8.9 upbm affinity estimate (log intensity, higher = more binding, comparable within an allelic series)

GCCCCCCA
binding signal (HOXD13 [14]): 9.1 upbm affinity estimate (log intensity, higher = more binding, comparable within an allelic series)
binding signal (HOXD13 [15]): 9.22 upbm affinity estimate (log intensity, higher = more binding, comparable within an allelic series)
binding signal (HOXD13 [16]): 9.24 upbm affinity estimate (log intensity, higher = more binding, comparable within an allelic series)

GCCGGTCC
binding signal (CRX): 8.24 upbm affinity estimate (log intensity, higher = more binding, comparable within an allelic series)

AGGCCCGC
binding signal (CRX): 8.27 upbm affinity estimate (log intensity, higher = more binding, comparable within an allelic series)

GCCAGCCC
binding signal (SIX6 [1]): 8.95 upbm affinity estimate (log intensity, higher = more binding, comparable within an allelic series)
binding signal (SIX6 [2]): 8.86 upbm affinity estimate (log intensity, higher = more binding, comparable within an allelic series)
binding signal (SIX6 [3]): 9.06 upbm affinity estimate (log intensity, higher = more binding, comparable within an allelic series)
binding signal (SIX6 [4]): 8.85 upbm affinity estimate (log intensity, higher = more binding, comparable within an allelic series)
binding signal (SIX6 [5]): 9.06 upbm affinity estimate (log intensity, higher = more binding, comparable within an allelic series)
binding signal (SIX6 [6]): 9.06 upbm affinity estimate (log intensity, higher = more binding, comparable within an allelic series)
binding signal (SIX6 [7]): 8.94 upbm affinity estimate (log intensity, higher = more binding, comparable within an allelic series)
binding signal (SIX6 [8]): 9.06 upbm affinity estimate (log intensity, higher = more binding, comparable within an allelic series)
binding signal (SIX6 [9]): 9.07 upbm affinity estimate (log intensity, higher = more binding, comparable within an allelic series)
binding signal (SIX6 [10]): 9.01 upbm affinity estimate (log intensity, higher = more binding, comparable within an allelic series)
binding signal (SIX6 [11]): 8.96 upbm affinity estimate (log intensity, higher = more binding, comparable within an allelic series)
binding signal (SIX6 [12]): 8.98 upbm affinity estimate (log intensity, higher = more binding, comparable within an allelic series)
binding signal (SIX6 [13]): 9.01 upbm affinity estimate (log intensity, higher = more binding, comparable within an allelic series)

CCGCCCCC
binding signal (NKX3-2 [17]): 10.4 upbm affinity estimate (log intensity, higher = more binding, comparable within an allelic series)
binding signal (NKX3-2 [18]): 10.4 upbm affinity estimate (log intensity, higher = more binding, comparable within an allelic series)

CAGCCAGG
binding signal (SIX6 [1]): 9.07 upbm affinity estimate (log intensity, higher = more binding, comparable within an allelic series)
binding signal (SIX6 [2]): 8.86 upbm affinity estimate (log intensity, higher = more binding, comparable within an allelic series)
binding signal (SIX6 [3]): 9.06 upbm affinity estimate (log intensity, higher = more binding, comparable within an allelic series)
binding signal (SIX6 [4]): 8.91 upbm affinity estimate (log intensity, higher = more binding, comparable within an allelic series)
binding signal (SIX6 [5]): 9.02 upbm affinity estimate (log intensity, higher = more binding, comparable within an allelic series)
binding signal (SIX6 [6]): 9.06 upbm affinity estimate (log intensity, higher = more binding, comparable within an allelic series)
binding signal (SIX6 [7]): 9.03 upbm affinity estimate (log intensity, higher = more binding, comparable within an allelic series)
binding signal (SIX6 [8]): 9.14 upbm affinity estimate (log intensity, higher = more binding, comparable within an allelic series)
binding signal (SIX6 [9]): 9.1 upbm affinity estimate (log intensity, higher = more binding, comparable within an allelic series)
binding signal (SIX6 [10]): 9.02 upbm affinity estimate (log intensity, higher = more binding, comparable within an allelic series)
binding signal (SIX6 [11]): 9.01 upbm affinity estimate (log intensity, higher = more binding, comparable within an allelic series)
binding signal (SIX6 [12]): 9.07 upbm affinity estimate (log intensity, higher = more binding, comparable within an allelic series)
binding signal (SIX6 [13]): 8.99 upbm affinity estimate (log intensity, higher = more binding, comparable within an allelic series)
